# Assay outcomes as filed in PubChem BioAssay.
# Hits are enriched below; roughly 1.2% of the tested compounds scored in any of these assays.
# GLD-1 TGE inh: GLD-1/TGE RNA complex disruptors, primary screen, biochemical, fluorescence polarization; Female germline-specific tumor suppressor gld-1 (Caenorhabditis elegans), Q17339; purified GLD-1 + fluorescein TGE RNA; inhibition, % at 5.96 µM; 320,000 compounds, 0.44% hits; AID 2280, 2010;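 active = percent inhibition above a per-plate cutoff, the plate mean of test compounds plus 3 SD, cut at about 30% in these data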;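 note: 0% = DMSO wells with GLD-1 and probe and 100% = wells lacking GLD-1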
# Target sequence (Q17339 whole entry, looked up): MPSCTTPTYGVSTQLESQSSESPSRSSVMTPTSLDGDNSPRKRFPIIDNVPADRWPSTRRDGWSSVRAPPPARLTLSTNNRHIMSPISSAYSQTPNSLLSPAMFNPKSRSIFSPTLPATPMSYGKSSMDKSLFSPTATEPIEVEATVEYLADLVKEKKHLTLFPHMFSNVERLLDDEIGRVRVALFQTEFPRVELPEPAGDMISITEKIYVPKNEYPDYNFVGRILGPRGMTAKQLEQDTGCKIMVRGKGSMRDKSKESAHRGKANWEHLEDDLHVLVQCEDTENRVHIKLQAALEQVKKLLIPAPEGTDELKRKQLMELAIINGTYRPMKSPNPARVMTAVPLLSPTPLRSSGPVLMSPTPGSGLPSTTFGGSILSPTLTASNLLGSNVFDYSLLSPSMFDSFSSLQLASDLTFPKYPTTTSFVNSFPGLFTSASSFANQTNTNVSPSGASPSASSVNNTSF
# RTF Ca sens inh: cardiac RTF calcium sensitivity inhibitors, primary screen, biochemical, IANBD-TnC fluorescence, EC70 calcium | 340,000 compounds, 0.12% hits | IANBD-labeled cardiac RTF, Ca2+ fluorescence | Troponin I, cardiac muscle (Homo sapiens) + Troponin T, cardiac muscle (Homo sapiens) + … | inhibition, % at 7.15 µM | AID 493244, 2011;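 active = inhibition above the mean inhibition of all tested compounds plus 3 SD, cut at about 17% in these data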;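 note: assay run at fixed EC70 calcium of 1.6 mM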
# eLon inh: inhibitors of E. coli Lon protease, primary screen, biochemical, fluorescence polarization; inhibition, % at 7.94 µM; purified E. coli Lon protease; 360,000 compounds, 0.42% hits; P0A9M0; AID 602123, 2011; in the data active = inhibition above about 13%, passing the limit was not always enough;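 note: 0% = enzyme with probe and DMSO and 100% = no enzyme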
# RTF Ca sens act: cardiac RTF calcium sensitivity activators, primary screen, biochemical, IANBD-TnC fluorescence, EC20 calcium; Troponin I, cardiac muscle (Homo sapiens) + Troponin T, cardiac muscle (Homo sapiens) + …; IANBD-labeled TnC RTF fluorescence at EC20 calcium; 0% EC20 calcium, 100% full calcium; activation, % at 7.2 µM; 340,000 compounds, 0.24% hits; AID 493008, 2010;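 active = activation above the mean over all tested compounds plus 3 SD, cut at about 30% in these data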;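 note: rise in fluorescence read as greater calcium sensitivity of cardiac thin filaments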
# BCLXL inh: inhibitors of human Bcl-xL, primary screen, biochemical, fluorescence polarization, HTS. AID 2129, 2009. GST-Bcl-xL / FITC-Bim BH3 peptide fluorescence polarization. inhibition, % at 10.9 µM. 320,000 compounds, 0.7% hits. Bcl-2-like protein 1 (Homo sapiens), Q07817;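 active = inhibition above the mean of all tested compounds plus 3 SD, cutoff set per campaign, cut at about 30% in these data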;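 note: 0% = DMSO wells and 100% = unlabeled Bim-BH3 peptide competitor; inhibitors lower millipolarization by displacing the labeled peptide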
# Numbers without * were called inactive; i = inactive; · = not tested or not shown; + = active, no number.
SMILES,GLD-1 TGE inh,RTF Ca sens inh,eLon inh,RTF Ca sens act,BCLXL inh
Cc1cccc(C)c1NC(=O)CSc1nnc(-c2ccco2)c(-c2ccco2)n1,11.8,7.8,86.5*,-11.5,57.7*
CCC1(C)Cc2c(C#N)c(N)sc(=S)c2CO1 (stereo not given),18.3,-6.7,10.2,12.4,24.6
COc1ccc(CNCCC(c2ccc(OC)cc2)c2ccccc2OC)cc1 (stereo not given),2.6,-11.7,0.9,0.3,0.9
CN(CC(=O)Nc1sccc1C#N)C1CCCCC1,62.1*,-8.8,8.6,0.4,61.0*
CCCn1c(C2CCCN2c2nc(-c3cccc(Br)c3)cs2)nc2cc(Cl)c(Cl)cc21 (stereo not given),-7.9,0.9,2.6,3.3,0.0
Brc1ccccc1Cn1cnc2ccccc21,3.5,0.7,5.4,0.8,76.1*
COc1ccc(C2C(C(=O)c3cccs3)=C(O)C(=O)N2c2nncs2)cc1 (stereo not given),113.5*,-56.0,61.6*,31.7*,139.4*
COC(=O)c1ccc(N/N=C/c2cc([N+](=O)[O-])cc(OC)c2O)cc1,-0.6,-0.4,-0.1,0.0,35.7*
COc1ccc(NC(C)=O)cc1NC(=O)CSc1nnc(-c2ccncc2)n1C,6.5,2.1,7.6,-0.3,5.4
CCN(CC)C(=O)c1ccc(/C=C/c2c[nH]c3ccccc23)[n+](C)c1,-165.8,-142.9,i,140.0*,-68.2
O=C1c2cccc3c(N4CCCCC4)ccc(c23)C(=O)N1c1ccccc1O,21.9,-117.8,-59.2,72.8*,35.4*
CC(C)c1ccc(/C=C2\Oc3c(ccc(O)c3CN3CCN(C)CC3)C2=O)cc1,-5.9,-45.8,-83.4,22.2,41.2*
CN(C)CCCN1C(=O)c2cc3ccccc3cc2C1=O,2.1,-0.7,8.7,-2.2,3.3
CC1N(C)c2cc(NC(=O)c3ccco3)ccc2C1(C)C (stereo not given),35.9*,-21.3,-11.6,15.6,26.9
Cc1onc(-c2ccccc2)c1C(=O)Nc1cccnc1,3.8,2.1,-6.5,-3.7,5.8
Cc1nn(-c2ccc(Br)cc2)c(=O)c2ccccc12,26.9,-2.5,10.9,2.3,30.8*
C[C@](N)(Cc1ccc(O)c(O)c1)C(=O)O,·,14.3,-10.1,-4.5,·
CCCN(CC(=O)Nc1ccccc1C)C(=O)/C=C/c1ccc(OCC)c(OC)c1,-4.9,-9.9,-6.2,0.8,0.2
Cc1nc2ccccc2c(=O)n1NC(=O)c1ccccc1F,-6.7,-1.2,-2.4,-6.8,5.5
Cc1nc2ccc(Cl)cc2nc(C)/c1=N\O,9.9,3.0,-5.7,33.8*,12.6
N#CC1=C(N)Oc2cc(O)c(Cl)cc2C1c1ccccc1F (stereo not given),59.2*,-54.2,-167.8,32.9*,78.4*
CC1(OC(=O)C2CCCC2)C(=O)C=C2C=C(c3ccsc3)N(Cc3ccco3)C=C2C1=O (stereo not given),11.6,-8.7,-3.7,-4.1,34.0*
O=C(CSc1ccccc1)NNC(=O)c1ccncc1,·,0.9,6.2,2.7,·
CCCN(CCC)S(=O)(=O)c1ccc(C(=O)OCCN2C(=O)c3cccc4c(N5CCOCC5)ccc(c34)C2=O)cc1,-11.7,-28.9,-43.8,51.5*,4.1
COc1cc(/C=C(\C#N)c2nc3ccccc3[nH]2)cc(OC)c1O,-153.6,-46.5,i,32.3*,-55.7
SMILES,GLD-1 TGE inh,RTF Ca sens inh,eLon inh,RTF Ca sens act,BCLXL inh
CCCn1c(/N=C/c2ccccc2O)nc2ccccc21,-4.5,-12.6,-5.5,-5.6,-6.8
CCOC(=O)c1c(NC(=O)CN2CCN(C(=O)c3ccco3)CC2)sc(C(N)=O)c1C,0.1,-7.0,3.6,6.7,1.8
Cc1nc(N2CCN(C(=O)CCC(=O)O)CC2)c2c(C)c(C)sc2n1,2.4,3.3,2.8,-3.0,3.5
CCCN1C(=O)/C(=C/c2c(N3CCNC(=O)C3CC(=O)OCC)nc3c(C)cccn3c2=O)SC1=S (stereo not given),-94.2,-301.7,-425.8,129.9*,-33.4
O=C(NCc1cccc(Cl)c1)c1cnccn1,25.1,-8.4,8.6,5.0,44.6*
O=C(CCc1nc2ccccc2c(=O)[nH]1)Nc1ccc(F)c([N+](=O)[O-])c1,5.5,-13.6,-10.2,3.2,30.3*
O=C1c2ccccc2-c2c1cccc2C(=O)N1CCN(C(=O)c2ccco2)CC1,1.8,-5.5,-4.2,3.3,7.7
C=CCn1cccc(C(=O)Nc2ccc(OC)c(Cl)c2)c1=O,-2.9,-8.0,-0.7,31.8*,-0.4
CCOC(=O)c1c(/N=C/c2ccc(O)cc2O)sc2c1CCC2,32.6*,·,·,·,8.4
CSCc1cc(N(C)C)nc(SCc2ccc(Cl)c(Cl)c2)n1,2.9,-3.1,-2.5,6.2,-0.6
CC(C)c1cc(Nc2cccc(O)c2)cc(C(C)C)c1O,148.2*,·,·,·,139.9*
COc1ccc2nc(C)cc(NCc3ccc(F)cc3)c2c1,-64.9,-79.0,-224.9,69.0*,-25.9
Cn1cc(/C=C2\SC(=S)N(NC(=O)c3ccccc3)C2=O)c2ccccc21,-158.3,-62.1,-91.7,70.2*,-41.9
COc1ccc(C2(CNC(C)=O)CCOCC2)cc1OC,4.9,-4.9,3.4,1.3,5.5
Cc1cc(NC(=O)COC(=O)C2=COCCO2)c([N+](=O)[O-])cc1C,1.5,-0.3,-1.1,3.5,42.3*
COc1ccccc1/C=[N+](\[O-])C1SC(=S)N(C)C1(C)C (stereo not given),0.8,-0.3,7.8,20.3,-7.0
O/C=c1\ccc2cccc3nc(C(F)(F)F)nc1c23,37.3*,-80.7,-88.0,124.1*,85.8*
CCN1/C(=C/C=C/c2oc3ccc4ccccc4c3[n+]2CC)Oc2ccc3ccccc3c21,-69.3,·,·,·,80.1*
Cc1ccc(C)c(N2CCN(C(=O)CN3C(=S)NC(C)(C)CC3C)CC2)c1 (stereo not given),8.9,5.8,5.2,30.6*,3.8
COc1cccc(NC(=S)N(CCc2c(C)[nH]c3ccc(C)cc23)Cc2cccs2)c1,2.1,-3.7,-10.2,-0.1,-2.2
N#Cc1cc(C(=O)c2ccccc2O)cn(-c2nccs2)c1=O,54.2*,-77.6,-248.6,62.4*,32.3*
COC(=O)C1=C(C)OC(N)=C(C#N)C1c1cccnc1 (stereo not given),4.3,-6.3,-4.7,14.5,26.3
CC(=O)Nc1cccc(-c2ccnc3c2CC(C(=O)Nc2cccnc2)O3)c1 (stereo not given),·,·,18.1,·,·
N#C/C(=C/c1ccc(N2CCOCC2)o1)c1nc2ccccc2[nH]1,-120.2,-194.9,i,244.0*,-79.3
COc1ccc(C(=O)NCc2ccc3c(c2)cc(C)n3C)cc1OC,22.6,-4.1,14.6,1.4,36.5*
